What all share (experiment): DAPPL (digital affinity profiling via proximity ligation, sequencing); 10 mM Tris-HCl pH 7.5, 50 mM NaCl, 1 mM DTT, 4% glycerol, room temperature, 30 min; GST-TFs on glutathione beads, 16-mer random dsDNA library, 0.1% formaldehyde crosslink after washing; high values mean tight binding
One assay has as its target T1, FLI1 (Homo sapiens, UniProt Q01543 1-452).
T1 sequence: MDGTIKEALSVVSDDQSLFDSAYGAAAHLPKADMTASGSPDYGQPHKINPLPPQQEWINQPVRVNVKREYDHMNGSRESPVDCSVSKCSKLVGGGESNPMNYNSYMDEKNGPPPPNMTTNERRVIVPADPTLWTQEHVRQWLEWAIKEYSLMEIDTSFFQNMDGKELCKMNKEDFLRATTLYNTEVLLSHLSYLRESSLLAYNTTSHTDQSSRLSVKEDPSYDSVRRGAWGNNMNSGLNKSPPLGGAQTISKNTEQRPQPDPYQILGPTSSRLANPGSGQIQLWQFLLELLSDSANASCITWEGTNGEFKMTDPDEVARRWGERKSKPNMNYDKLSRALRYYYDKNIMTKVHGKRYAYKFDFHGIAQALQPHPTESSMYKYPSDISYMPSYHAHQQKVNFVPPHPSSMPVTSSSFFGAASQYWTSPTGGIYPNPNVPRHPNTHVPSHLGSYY
Conditions: protein: recombinant; tags: N-terminal GST; dsDNA, one strand shown. In short, it runs like this: (§1)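 Yeast served to express human transcription factors as GST fusions, which were then captured on glutathione beads and labelled with DNA barcodes. Pooled with a tag-only sample, they were incubated with 200 nmole of a 16-mer random double-stranded DNA library for 30 min at room temperature in Tris/NaCl/DTT/glycerol buffer, washed, crosslinked with 0.1% formaldehyde, ligated by proximity, amplified by PCR and sequenced. Dividing each hexamer's read frequency for a factor by its frequency for the tag-only sample gives the binding signal.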

The target of a further assay is T2, ELK1 (Homo sapiens, UniProt P19419 1-428).
T2 sequence: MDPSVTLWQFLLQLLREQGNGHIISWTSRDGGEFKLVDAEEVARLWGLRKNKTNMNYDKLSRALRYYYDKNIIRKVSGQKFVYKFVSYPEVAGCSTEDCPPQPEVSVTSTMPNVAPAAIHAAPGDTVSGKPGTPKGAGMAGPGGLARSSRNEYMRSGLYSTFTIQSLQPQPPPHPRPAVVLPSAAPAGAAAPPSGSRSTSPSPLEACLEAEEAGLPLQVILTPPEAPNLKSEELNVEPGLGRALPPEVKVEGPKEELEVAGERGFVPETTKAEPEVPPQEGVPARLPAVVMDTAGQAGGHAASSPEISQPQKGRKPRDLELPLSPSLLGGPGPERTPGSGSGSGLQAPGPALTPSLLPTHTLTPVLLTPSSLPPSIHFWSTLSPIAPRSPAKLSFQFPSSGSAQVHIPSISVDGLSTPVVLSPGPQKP
Conditions: protein: recombinant; tags: N-terminal GST; dsDNA, one strand shown. In short, it runs like this:
as §1

For another assay, the target named is T3, GABPA (Homo sapiens, UniProt Q06546 1-454).
T3 sequence: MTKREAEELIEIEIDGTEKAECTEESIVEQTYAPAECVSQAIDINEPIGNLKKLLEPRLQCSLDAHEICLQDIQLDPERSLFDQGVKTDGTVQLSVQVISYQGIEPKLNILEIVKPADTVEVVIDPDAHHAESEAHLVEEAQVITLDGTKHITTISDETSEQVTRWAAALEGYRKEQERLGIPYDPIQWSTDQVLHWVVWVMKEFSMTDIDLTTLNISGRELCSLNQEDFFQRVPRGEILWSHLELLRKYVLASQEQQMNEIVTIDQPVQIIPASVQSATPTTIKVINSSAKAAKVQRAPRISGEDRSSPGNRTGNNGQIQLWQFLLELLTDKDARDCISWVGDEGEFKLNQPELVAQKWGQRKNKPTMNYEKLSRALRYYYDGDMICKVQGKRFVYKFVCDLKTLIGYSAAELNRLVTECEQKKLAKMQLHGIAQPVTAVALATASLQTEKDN
The settings on record: protein: recombinant; tags: N-terminal GST; dsDNA, one strand shown. Put shortly:
as §1

For another assay, the target named is T4, ERG (Homo sapiens, UniProt P11308 1-479).
T4 sequence: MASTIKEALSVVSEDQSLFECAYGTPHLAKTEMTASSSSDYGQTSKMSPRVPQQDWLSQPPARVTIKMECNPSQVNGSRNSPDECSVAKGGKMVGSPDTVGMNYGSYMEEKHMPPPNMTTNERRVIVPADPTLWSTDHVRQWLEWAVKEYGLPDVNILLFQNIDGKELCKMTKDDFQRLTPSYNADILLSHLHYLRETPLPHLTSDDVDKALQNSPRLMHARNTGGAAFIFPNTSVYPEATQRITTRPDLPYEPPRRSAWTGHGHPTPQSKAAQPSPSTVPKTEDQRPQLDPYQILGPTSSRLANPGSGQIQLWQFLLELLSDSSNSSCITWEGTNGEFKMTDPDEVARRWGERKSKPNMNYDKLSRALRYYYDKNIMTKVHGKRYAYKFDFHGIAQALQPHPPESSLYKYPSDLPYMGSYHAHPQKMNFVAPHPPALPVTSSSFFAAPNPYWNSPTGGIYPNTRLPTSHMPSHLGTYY
The settings on record: protein: recombinant; tags: N-terminal GST; dsDNA, one strand shown. Put shortly:
as §1

A further assay addresses ELF1 (Homo sapiens, UniProt P32519 1-619). Conditions: protein: recombinant; tags: N-terminal GST; dsDNA, one strand shown. In short, it runs like this:
as §1

The next assay has as its target T5, EHF (Homo sapiens, UniProt Q9NZC4 1-300).
T5 sequence: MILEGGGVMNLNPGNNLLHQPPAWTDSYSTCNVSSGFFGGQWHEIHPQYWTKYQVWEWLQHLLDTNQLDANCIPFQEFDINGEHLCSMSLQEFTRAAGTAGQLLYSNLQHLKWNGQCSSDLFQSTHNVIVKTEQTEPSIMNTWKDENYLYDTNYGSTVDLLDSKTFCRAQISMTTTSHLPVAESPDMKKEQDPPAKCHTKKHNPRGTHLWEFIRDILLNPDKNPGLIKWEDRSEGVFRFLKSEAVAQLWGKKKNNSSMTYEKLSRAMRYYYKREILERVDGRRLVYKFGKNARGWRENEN
The settings on record: protein: recombinant; tags: N-terminal GST; dsDNA, one strand shown. In short, it runs like this:
as §1

Another assay deals with SPI1 (Homo sapiens, UniProt P17947 1-270). The settings on record: protein: recombinant; tags: N-terminal GST; dsDNA, one strand shown. Put shortly:
as §1

Another assay has as its target SPIB (Homo sapiens, UniProt Q01892 1-262). Conditions: protein: recombinant; tags: N-terminal GST; dsDNA, one strand shown. Put shortly: as §1
A further assay has as its target T6, ELK3 (Homo sapiens, UniProt P41970 1-407).
T6 sequence: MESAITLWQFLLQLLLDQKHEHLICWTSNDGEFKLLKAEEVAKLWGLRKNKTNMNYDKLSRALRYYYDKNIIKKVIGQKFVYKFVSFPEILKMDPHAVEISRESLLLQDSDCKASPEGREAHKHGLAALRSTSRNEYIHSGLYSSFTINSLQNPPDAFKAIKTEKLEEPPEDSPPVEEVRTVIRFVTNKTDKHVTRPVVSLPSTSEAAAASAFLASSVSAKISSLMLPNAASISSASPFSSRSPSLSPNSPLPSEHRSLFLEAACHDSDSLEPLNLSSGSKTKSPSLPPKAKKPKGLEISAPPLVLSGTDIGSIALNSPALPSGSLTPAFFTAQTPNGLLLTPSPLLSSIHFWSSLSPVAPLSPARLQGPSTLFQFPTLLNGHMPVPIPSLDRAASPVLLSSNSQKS
The settings on record: protein: recombinant; tags: N-terminal GST; dsDNA, one strand shown. Put shortly:
as §1

The next assay concerns the target T7, FEV (Homo sapiens, UniProt Q99581 1-238).
T7 sequence: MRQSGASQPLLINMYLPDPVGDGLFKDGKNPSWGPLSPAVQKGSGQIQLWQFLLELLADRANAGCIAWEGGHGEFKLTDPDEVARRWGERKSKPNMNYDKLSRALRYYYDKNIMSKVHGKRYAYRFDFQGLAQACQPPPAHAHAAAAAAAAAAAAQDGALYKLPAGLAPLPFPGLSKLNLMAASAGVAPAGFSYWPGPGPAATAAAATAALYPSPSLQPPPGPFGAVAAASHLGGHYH
Conditions: protein: recombinant; tags: N-terminal GST; dsDNA, one strand shown. In short, it runs like this:
as §1

Another assay addresses ETV5 (Homo sapiens, UniProt P41161 1-510). The settings on record: protein: recombinant; tags: N-terminal GST; dsDNA, one strand shown. Put shortly:
as §1

The next assay concerns the target HSF1 (Homo sapiens, UniProt Q00613 1-529). Conditions: protein: recombinant; tags: N-terminal GST; chain copies: 3; dsDNA, one strand shown. In short, it runs like this:
as §1

The next assay concerns the target T8, SPIC (Homo sapiens, UniProt Q8N5J4 1-248).
T8 sequence: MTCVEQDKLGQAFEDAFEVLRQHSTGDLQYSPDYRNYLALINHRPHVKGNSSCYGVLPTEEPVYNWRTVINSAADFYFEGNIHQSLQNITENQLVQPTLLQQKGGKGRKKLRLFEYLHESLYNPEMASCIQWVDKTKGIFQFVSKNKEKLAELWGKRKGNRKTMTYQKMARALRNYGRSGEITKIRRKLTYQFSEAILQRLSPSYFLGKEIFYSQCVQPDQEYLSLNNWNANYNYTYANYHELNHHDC
Conditions: protein: recombinant; tags: N-terminal GST; dsDNA, one strand shown. Put shortly:
as §1

The target in a further assay is ELF4 (Homo sapiens, UniProt Q99607 1-663). The settings on record: protein: recombinant; tags: N-terminal GST; dsDNA, one strand shown. Put shortly: as §1
Sequence of ELF4 (Q99607 whole entry): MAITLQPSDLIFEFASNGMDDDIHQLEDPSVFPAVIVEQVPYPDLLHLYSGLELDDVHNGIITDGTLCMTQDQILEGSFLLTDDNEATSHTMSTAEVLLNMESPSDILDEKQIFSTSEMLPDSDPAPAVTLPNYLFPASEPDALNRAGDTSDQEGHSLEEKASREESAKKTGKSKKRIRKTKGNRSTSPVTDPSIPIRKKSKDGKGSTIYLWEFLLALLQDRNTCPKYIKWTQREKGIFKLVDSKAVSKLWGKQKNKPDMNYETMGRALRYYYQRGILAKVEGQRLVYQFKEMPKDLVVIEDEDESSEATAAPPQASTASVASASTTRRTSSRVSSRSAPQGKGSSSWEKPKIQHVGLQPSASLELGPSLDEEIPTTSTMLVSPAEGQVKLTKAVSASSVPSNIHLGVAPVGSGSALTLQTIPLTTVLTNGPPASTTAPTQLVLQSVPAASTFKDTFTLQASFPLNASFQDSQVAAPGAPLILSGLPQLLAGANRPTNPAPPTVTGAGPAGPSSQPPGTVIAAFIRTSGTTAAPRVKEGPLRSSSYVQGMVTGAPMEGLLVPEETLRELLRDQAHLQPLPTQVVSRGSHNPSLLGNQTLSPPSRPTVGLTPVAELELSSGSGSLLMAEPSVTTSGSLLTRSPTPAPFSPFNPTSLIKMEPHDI
The next assay concerns the target T9, ELK4 (Homo sapiens, UniProt P28324-2 1-405).
T9 sequence: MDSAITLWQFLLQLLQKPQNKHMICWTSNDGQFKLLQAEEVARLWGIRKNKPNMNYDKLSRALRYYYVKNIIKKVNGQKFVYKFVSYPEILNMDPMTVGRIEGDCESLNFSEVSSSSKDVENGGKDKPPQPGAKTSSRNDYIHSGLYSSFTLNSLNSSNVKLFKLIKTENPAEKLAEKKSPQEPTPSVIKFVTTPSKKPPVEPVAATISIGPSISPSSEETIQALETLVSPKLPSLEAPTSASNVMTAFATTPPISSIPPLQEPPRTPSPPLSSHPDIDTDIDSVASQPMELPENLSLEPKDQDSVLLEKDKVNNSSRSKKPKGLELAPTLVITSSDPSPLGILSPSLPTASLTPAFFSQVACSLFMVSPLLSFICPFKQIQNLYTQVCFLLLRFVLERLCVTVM
Conditions: protein: recombinant; tags: N-terminal GST; dsDNA, one strand shown. Put shortly:
as §1

Another assay addresses T10, ETV2 (Homo sapiens, UniProt O00321 1-342).
T10 sequence: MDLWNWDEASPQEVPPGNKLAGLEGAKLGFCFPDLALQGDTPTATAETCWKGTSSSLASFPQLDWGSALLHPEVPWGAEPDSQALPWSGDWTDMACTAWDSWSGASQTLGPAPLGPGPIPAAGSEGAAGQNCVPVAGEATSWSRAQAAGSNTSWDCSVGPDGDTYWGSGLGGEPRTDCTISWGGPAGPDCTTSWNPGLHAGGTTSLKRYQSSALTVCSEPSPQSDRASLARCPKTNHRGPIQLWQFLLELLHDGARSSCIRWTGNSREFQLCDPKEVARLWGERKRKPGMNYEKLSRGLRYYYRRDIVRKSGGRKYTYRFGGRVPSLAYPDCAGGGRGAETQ
Conditions: protein: recombinant; tags: N-terminal GST; dsDNA, one strand shown. Put shortly: as §1

The target of the next assay is CRX (Homo sapiens, UniProt O43186 1-299). The settings on record: protein: recombinant; tags: N-terminal GST; dsDNA, one strand shown. In short, it runs like this: as §1
Sequence of CRX (O43186 whole entry): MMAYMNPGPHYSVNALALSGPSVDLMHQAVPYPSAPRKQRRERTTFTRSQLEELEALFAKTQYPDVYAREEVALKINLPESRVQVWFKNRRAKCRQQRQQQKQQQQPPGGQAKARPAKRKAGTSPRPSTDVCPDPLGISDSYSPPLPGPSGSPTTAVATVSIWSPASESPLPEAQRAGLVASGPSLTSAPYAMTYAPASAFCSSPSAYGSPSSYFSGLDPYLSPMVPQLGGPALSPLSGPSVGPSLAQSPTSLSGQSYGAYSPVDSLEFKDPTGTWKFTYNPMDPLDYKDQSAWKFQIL
A further assay has as its target ETV1 (Homo sapiens, UniProt P50549 1-477). Conditions: protein: recombinant; tags: N-terminal GST; dsDNA, one strand shown. Put shortly: as §1

Sequence of SPIB (Q01892 whole entry): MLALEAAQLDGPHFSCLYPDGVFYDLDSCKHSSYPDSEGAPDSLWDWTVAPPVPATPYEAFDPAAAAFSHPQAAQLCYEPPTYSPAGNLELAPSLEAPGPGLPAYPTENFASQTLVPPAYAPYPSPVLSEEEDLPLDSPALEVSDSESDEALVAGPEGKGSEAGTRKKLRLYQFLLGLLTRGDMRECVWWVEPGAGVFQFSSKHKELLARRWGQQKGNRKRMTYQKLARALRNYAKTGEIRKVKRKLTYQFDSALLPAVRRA
Sequence of HSF1 (Q00613 whole entry): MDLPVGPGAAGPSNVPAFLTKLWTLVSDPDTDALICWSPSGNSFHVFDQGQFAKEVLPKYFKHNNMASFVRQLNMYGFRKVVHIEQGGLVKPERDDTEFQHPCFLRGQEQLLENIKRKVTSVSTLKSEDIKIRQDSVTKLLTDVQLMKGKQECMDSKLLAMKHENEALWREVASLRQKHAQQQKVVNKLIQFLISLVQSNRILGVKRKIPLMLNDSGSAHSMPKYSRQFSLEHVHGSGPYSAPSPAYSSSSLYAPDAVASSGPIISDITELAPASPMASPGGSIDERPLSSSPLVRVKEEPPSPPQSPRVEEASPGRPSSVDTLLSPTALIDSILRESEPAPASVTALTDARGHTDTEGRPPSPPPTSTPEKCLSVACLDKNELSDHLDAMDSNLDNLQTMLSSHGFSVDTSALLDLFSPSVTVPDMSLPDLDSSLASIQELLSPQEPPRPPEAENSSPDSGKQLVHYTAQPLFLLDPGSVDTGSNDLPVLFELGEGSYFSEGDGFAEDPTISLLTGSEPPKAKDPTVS
Sequence of ETV5 (P41161 whole entry): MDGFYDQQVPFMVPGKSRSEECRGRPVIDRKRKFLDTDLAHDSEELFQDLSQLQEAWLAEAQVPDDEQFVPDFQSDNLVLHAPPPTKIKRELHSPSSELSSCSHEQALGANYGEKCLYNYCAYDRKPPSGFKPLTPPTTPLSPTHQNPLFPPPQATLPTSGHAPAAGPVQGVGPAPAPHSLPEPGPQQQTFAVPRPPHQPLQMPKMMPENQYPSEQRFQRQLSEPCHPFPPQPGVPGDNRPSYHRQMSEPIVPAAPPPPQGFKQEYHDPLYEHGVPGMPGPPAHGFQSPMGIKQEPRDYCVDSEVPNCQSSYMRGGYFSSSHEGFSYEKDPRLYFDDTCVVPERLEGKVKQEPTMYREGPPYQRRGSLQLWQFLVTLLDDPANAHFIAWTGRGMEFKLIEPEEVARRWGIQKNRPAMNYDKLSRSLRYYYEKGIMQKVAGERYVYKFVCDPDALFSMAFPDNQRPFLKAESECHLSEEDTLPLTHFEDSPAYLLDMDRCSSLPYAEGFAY
Sequence of ELF1 (P32519 whole entry): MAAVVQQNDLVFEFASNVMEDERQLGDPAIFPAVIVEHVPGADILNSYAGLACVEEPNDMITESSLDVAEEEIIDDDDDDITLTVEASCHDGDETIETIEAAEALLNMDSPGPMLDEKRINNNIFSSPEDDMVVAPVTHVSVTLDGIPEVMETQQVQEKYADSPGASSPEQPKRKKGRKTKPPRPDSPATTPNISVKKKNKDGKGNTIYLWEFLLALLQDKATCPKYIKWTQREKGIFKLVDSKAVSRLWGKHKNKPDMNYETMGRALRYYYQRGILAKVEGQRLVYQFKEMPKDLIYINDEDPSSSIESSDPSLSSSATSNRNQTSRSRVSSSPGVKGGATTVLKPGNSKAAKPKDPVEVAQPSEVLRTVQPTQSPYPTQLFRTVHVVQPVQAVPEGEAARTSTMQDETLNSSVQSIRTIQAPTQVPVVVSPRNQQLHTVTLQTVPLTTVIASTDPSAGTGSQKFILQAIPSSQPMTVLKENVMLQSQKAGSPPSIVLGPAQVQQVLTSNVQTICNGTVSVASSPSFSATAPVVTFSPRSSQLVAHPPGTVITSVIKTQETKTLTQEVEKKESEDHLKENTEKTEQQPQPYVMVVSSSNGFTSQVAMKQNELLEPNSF
Sequence of ETV1 (P50549 whole entry): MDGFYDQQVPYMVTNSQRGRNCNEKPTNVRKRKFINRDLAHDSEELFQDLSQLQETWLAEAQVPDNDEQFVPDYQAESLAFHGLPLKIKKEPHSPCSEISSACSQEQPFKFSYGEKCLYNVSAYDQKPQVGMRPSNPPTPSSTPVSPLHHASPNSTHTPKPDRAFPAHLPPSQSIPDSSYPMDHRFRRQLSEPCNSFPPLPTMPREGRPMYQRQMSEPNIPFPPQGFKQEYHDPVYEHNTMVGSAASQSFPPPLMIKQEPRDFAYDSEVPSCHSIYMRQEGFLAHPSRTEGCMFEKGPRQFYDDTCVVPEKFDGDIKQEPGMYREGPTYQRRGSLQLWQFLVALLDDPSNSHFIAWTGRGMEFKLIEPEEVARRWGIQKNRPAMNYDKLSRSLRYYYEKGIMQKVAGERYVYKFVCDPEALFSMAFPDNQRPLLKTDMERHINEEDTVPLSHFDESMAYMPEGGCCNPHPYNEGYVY

Consider TCGCAA, for which the binding signal with FLI1 was 1.21 fold enrichment (6-mer frequency, TF over GST control); with ELK1, 1.22 fold enrichment (6-mer frequency, TF over GST control); with GABPA, 1.19 fold enrichment (6-mer frequency, TF over GST control); with ERG, 1.16 fold enrichment (6-mer frequency, TF over GST control); with ELF1 it was 1.19 fold enrichment (6-mer frequency, TF over GST control); with EHF it was 1.18 fold enrichment (6-mer frequency, TF over GST control). Also, the binding signal with SPI1 was 1.03 fold enrichment (6-mer frequency, TF over GST control); in the assay with SPIB, 1.08 fold enrichment (6-mer frequency, TF over GST control); with ELK3, 1.06 fold enrichment (6-mer frequency, TF over GST control); with FEV, 1.11 fold enrichment (6-mer frequency, TF over GST control); with ETV5, 1.06 fold enrichment (6-mer frequency, TF over GST control); in the assay with HSF1, 1.22 fold enrichment (6-mer frequency, TF over GST control). Moreover, the binding signal with SPIC is 1.32 fold enrichment (6-mer frequency, TF over GST control); with ELF4, 1.15 fold enrichment (6-mer frequency, TF over GST control); with ELK4 it was 1.03 fold enrichment (6-mer frequency, TF over GST control); in the assay with ETV2, 1.18 fold enrichment (6-mer frequency, TF over GST control); with CRX it was 1.05 fold enrichment (6-mer frequency, TF over GST control); with ETV1, 1.1 fold enrichment (6-mer frequency, TF over GST control).

Values taken from article PMC7862700, “An all-to-all approach to the identification of sequence-specific readers for epigenetic DNA modifications on cytosine”.
